Assay results: the supplement of paper PMC3342239
Where a name gives a salt, the structure may show the parent alone.

System: Saccharomyces cerevisiae
Test: fraction of cells in G1 phase (DNA content, flow cytometry); higher = more cells with unreplicated DNA (G1 delay)
Conditions: temperature: 30 C; YPD; JTY2953 pdr5 snq2 (sensitized); drug added to: cultures diluted from stationary phase; 6-7 h
Summary of the method: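 S. cerevisiae grown in YPD at 30°C was exposed to library drugs. In one setup, overnight sensitized JTY2953 cultures were diluted 1∶200, given a final 20 µg/ml and fixed after 6–7 h, while other runs dosed dividing JTY2953 with fixation 6 h later or BY4741 with fixation 4.33 h later. Cells were ethanol-fixed, stained with SYTOX Green and analysed by flow cytometry at 10,000 events. The G1 fraction is the area of the Dean-Jett-Fox G1 peak divided by the summed G1 and G2/M areas.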

Row | Structure (SMILES) | fraction of cells in G1 phase
1 | COCCOC(=O)C1=C(C)NC(C)=C(C(=O)OC(C)C)C1c1cccc([N+](=O)[O-])c1 (configuration not stated) [Nimodipine] (47.7954 µM) | 0.521
2 | COc1ncnc(NS(=O)(=O)c2ccc(N)cc2)c1OC [Sulfadoxine] (64.4467 µM) | 0.474
3 | Nc1c2c(nc3ccccc13)CCCC2O (configuration not stated) [Hydroxytacrine maleate] (93.3405 µM) | 0.513
4 | CCCCc1nc(Cl)c(CO)n1Cc1ccc(-c2ccccc2-c2nnn[nH]2)cc1 [Losartan potassium] (43.3825 µM) | 0.487
5 | CC(C)C[C@H](NC(=O)[C@@H](COC(C)(C)C)NC(=O)[C@H](Cc1ccc(O)cc1)NC(=O)[C@H](CO)NC(=O)[C@H](Cc1c[nH]c2ccccc12)NC(=O)[C@H](Cc1cnc[nH]1)NC(=O)[C@@H]1CCC(=O)N1)C(=O)N[C@@H](CCCNC(=N)N)C(=O)N1CCC[C@H]1C(=O)NNC(N)=O [Goserelin acetate] (15.755 µM) | 0.485
6 | Cc1cc2c(s1)Nc1ccccc1N=C2N1CCN(C)CC1 [Olanzapine] (64.0123 µM) | 0.527
7 | C[C@]12CC[C@@H]3c4ccc(O)cc4CC[C@H]3[C@@H]1CC[C@@H]2O [Estradiol] (73.4239 µM) | 0.58
8 | Cc1cnc(NC(=O)C2=C(O)c3ccccc3S(=O)(=O)N2C)s1 [Meloxicam] (56.9143 µM) | 0.501
9 | CN1CCN(C2=Nc3cc(F)ccc3Cc3ccccc32)CC1 [Fluperlapine] (64.6434 µM) | 0.512
10 | C[C@@H]1CCC[C@H](C)N1NC(=O)c1ccc(Cl)c(S(N)(=O)=O)c1 [Clopamide] (57.8284 µM) | 0.525
11 | CCN1CCC[C@H]1CNC(=O)c1c(O)c(Cl)cc(Cl)c1OC [Raclopride l-tartrate s(-)] (57.5963 µM) | 0.521
12 | c1ccc2c(CC3=NCCN3)cccc2c1 [Naphazoline HCl] (95.1108 µM) | 0.456
13 | O=C(O)c1ccccc1Nc1cccc(C(F)(F)F)c1 [Flufenamic acid] (71.1145 µM) | 0.582
14 | CC[C@H]1OC(=O)[C@H](C)[C@@H](O[C@H]2C[C@@](C)(OC)[C@@H](O)[C@H](C)O2)[C@H](C)[C@@H](O[C@@H]2O[C@H](C)C[C@H](N(C)C)[C@H]2O)[C@](C)(OC)C[C@@H](C)C(=O)[C@H](C)[C@@H](O)[C@]1(C)O [Clarithromycin] (26.7389 µM) | 0.489
15 | COc1cc(C)c(/C=C/C(C)=C/C=C/C(C)=C/C(=O)O)c(C)c1C [Acitretin] (61.2745 µM) | 0.563
16 | CN1CCc2cccc3c2[C@H]1Cc1ccc(O)c(O)c1-3 [Apomorphine r (-)] (74.8137 µM) | 0.483
17 | O=c1[nH]c(=O)n(C2CCCO2)cc1F (configuration not stated) [Ftorafur] (99.9146 µM) | 0.512
18 | CC(C)(C)[C@]1(O)CCN2C[C@H]3c4ccccc4CCc4cccc(c43)[C@@H]2C1 [Butaclamol (+)] (55.3201 µM) | 0.535
19 | C[C@H]1COc2c(C3(N)CC3)c(F)cc3c(=O)c(C(=O)O)cn1c23 [Pazufloxacin] (62.8324 µM) | 0.474
20 | CC[C@@]1(O)C(=O)OCc2c1cc1n(c2=O)Cc2cc3cc(O)ccc3nc2-1 [10-hydroxycamptothecin] (54.8906 µM) | 0.499
21 | Cc1nc2c([nH]1)c(=O)n(C)c(=O)n2Cc1ccco1 [Furafylline] (76.8479 µM) | 0.463
22 | Clc1cccc(Cl)c1NC1=NCCN1 [Clonidine HCl] (75.0469 µM) | 0.504
23 | NC(=O)N1c2ccccc2CC(=O)c2ccccc21 [Oxcarbazepine] (79.2785 µM) | 0.503
24 | CCCCN1C[C@H](O)[C@@H](O)[C@H](O)[C@H]1CO [Miglustat] (91.2063 µM) | 0.456
25 | CCCOc1ccc2[nH]c(NC(=O)OC)nc2c1 [Oxibendazole] (80.2338 µM) | 0.481
26 | C[C@@H](O)[C@@H]1NC(=O)[C@H](CCCCN)NC(=O)[C@@H](Cc2c[nH]c3ccccc23)NC(=O)[C@H](Cc2ccccc2)NC(=O)[C@@H](NC(=O)[C@H](N)Cc2ccccc2)CSSC[C@@H](C(=O)N[C@H](CO)[C@@H](C)O)NC1=O [Octreotide] (19.6221 µM) | 0.478
27 | CCOC(=O)C1=C[C@]2(CC)CCCN3CCc4c(n1c1ccccc41)[C@@H]32 [Vinpocetine] (57.0671 µM) | 0.439
